# Experimental data published in PubChem BioAssay (EPA / NIEHS).
# Results filed as inconclusive are left out. Activity calls are given as the source filed them. How the source made its calls: active means hit-call score of the fitted dose curve at least 0.9, where 1 is the maximum; inconclusive means response in the unintended direction; inactive means score below 0.9.
# Legend:
# [1] = molecular target: rat Androgen Receptor (AR), Ar (gene 24208) (UniProt P15207); experiment: NVS_NR_rAR: NovaScreen (NVS) Nuclear Receptor Binding Assay for rat Androgen Receptor (AR) (AID 2283366)
# Chain of rat Androgen Receptor (AR), Ar (gene 24208) (P15207 whole entry, looked up): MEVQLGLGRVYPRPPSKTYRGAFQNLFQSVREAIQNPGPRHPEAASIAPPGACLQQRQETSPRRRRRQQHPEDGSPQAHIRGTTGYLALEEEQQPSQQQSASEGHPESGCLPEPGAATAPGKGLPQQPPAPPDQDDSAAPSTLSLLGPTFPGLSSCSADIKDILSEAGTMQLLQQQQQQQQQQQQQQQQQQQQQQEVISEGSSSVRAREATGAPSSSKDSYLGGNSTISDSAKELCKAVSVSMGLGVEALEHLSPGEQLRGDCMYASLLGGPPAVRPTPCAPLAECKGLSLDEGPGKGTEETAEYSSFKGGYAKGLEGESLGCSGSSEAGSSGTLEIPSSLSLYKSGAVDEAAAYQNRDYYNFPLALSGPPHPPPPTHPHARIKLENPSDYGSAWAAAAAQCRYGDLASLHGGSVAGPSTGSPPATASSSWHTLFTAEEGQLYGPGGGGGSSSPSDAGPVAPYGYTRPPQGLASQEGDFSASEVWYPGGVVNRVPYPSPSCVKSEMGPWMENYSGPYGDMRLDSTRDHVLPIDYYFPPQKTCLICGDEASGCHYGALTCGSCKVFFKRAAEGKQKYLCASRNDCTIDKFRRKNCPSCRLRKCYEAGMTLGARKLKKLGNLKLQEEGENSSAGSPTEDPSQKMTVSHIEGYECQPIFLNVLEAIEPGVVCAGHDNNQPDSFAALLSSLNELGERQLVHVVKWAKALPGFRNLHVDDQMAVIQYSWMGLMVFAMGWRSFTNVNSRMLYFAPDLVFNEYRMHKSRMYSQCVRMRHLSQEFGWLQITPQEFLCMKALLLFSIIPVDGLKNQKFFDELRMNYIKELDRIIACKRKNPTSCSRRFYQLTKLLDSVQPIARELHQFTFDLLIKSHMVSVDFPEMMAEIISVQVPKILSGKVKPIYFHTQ
# How it was run: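 Cell-free radioligand binding on extracts of prostate from testosterone-pretreated rats, read by filter-based scintillation counting 18 h after dosing. Loss of bound signal fitted positively versus DMSO; primary screen in duplicate at 25 uM, actives followed up in concentration series.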
# [2] = molecular target: human Thyroid Receptor Alpha (TRa), THRA (gene 7067) (UniProt P10827); experiment: NVS_NR_hTRa_Antagonist: NovaScreen (NVS) Nuclear Receptor Binding Assay for human Thyroid Receptor Alpha Antagonism (TRa) (AID 2283362);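 further: activity is loss of signal relative to DMSO baseline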
# Chain of human Thyroid Receptor Alpha (TRa), THRA (gene 7067) (P10827 whole entry, looked up): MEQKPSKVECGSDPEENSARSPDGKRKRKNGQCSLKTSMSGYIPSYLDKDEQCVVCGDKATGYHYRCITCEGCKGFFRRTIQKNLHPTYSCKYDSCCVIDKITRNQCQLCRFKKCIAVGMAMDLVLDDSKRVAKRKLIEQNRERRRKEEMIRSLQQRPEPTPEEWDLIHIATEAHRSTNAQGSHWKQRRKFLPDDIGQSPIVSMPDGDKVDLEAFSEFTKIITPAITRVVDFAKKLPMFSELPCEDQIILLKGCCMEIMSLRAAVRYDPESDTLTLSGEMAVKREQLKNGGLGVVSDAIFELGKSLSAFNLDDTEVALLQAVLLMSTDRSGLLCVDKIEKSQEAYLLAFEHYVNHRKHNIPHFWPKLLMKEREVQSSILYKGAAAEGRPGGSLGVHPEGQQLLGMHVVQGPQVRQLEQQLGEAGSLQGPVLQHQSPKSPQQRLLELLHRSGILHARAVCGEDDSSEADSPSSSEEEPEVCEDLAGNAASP
# How it was run: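 In this biochemical format, receptor protein is dosed with chemical and read after 1 hour via AlphaLISA. Decreases from the DMSO baseline indicate antagonist activity; screening used 25 uM in duplicate before concentration-response confirmation.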
# [3] = molecular target: Nuclear receptor subfamily 1 group I member 2 (Homo sapiens) (UniProt O75469); experiment: NVS_NR_hPXR: NovaScreen (NVS) Nuclear Receptor Binding Assay for human Pregnane X Receptor (PXR) (AID 2283365);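 further: a drop in FRET signal versus DMSO baseline means the compound binds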
# Chain of Nuclear receptor subfamily 1 group I member 2 (Homo sapiens) (O75469 whole entry, looked up): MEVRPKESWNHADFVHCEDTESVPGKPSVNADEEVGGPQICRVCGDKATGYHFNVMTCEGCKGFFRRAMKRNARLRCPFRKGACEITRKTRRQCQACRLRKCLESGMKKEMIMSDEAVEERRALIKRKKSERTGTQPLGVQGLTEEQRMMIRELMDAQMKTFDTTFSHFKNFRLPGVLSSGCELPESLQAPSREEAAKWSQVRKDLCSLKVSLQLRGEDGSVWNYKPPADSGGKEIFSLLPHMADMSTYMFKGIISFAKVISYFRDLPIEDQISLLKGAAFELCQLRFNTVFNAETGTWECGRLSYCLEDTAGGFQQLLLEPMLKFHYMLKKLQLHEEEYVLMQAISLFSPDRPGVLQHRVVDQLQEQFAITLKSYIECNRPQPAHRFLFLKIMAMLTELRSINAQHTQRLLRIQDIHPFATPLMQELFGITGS
# How it was run: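 Read-out: TR-FRET, human PXR, 2 h post-dosing, cell-free. Loss of signal vs DMSO taken as binding activity; 25 uM primary, concentration series secondary.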
# [4] = molecular target: Estrogen receptor beta (Homo sapiens) (UniProt Q92731); experiment: OT_ER_ERbERb_0480: Odyssey Thera (OT) 8-hour HEK293T Protein-Complementation Assay for Estrogen Receptor-beta/-beta Homodimer (AID 2283357);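 further: active means signal gain over DMSO baseline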
# Chain of Estrogen receptor beta (Homo sapiens) (Q92731 whole entry, looked up, the tested form may be a part): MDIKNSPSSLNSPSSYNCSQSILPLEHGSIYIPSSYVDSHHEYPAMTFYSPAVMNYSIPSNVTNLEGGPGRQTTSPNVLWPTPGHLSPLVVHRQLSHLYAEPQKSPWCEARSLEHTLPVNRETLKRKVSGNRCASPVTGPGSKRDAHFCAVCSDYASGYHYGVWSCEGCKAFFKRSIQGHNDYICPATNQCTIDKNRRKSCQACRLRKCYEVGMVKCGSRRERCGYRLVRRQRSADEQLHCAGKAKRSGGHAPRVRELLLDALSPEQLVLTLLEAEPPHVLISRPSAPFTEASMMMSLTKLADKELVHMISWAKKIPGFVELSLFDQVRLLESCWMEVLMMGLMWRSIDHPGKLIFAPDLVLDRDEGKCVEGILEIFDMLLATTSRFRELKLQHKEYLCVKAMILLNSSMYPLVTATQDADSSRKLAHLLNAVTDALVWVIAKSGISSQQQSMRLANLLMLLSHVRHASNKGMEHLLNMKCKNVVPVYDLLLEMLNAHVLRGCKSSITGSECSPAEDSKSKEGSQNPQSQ
# How it was run: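 Readout: increase in mean fluorescence intensity (nucleus for agonists; nucleus plus cytoplasm for antagonists) relative to DMSO, from a reporter-fragment complementation of human ER-beta LBD homodimer in HEK293T cells dosed 8 hours.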
# [5] = molecular target: Retinoic acid receptor alpha (Homo sapiens) (UniProt P10276); experiment: NVS_NR_hRAR_Antagonist: NovaScreen (NVS) Nuclear Receptor Binding Assay for human Retinoic Acid Alpha Receptor Antagonism (RAR) (AID 2283358)
# Chain of Retinoic acid receptor alpha (Homo sapiens) (P10276 whole entry, looked up): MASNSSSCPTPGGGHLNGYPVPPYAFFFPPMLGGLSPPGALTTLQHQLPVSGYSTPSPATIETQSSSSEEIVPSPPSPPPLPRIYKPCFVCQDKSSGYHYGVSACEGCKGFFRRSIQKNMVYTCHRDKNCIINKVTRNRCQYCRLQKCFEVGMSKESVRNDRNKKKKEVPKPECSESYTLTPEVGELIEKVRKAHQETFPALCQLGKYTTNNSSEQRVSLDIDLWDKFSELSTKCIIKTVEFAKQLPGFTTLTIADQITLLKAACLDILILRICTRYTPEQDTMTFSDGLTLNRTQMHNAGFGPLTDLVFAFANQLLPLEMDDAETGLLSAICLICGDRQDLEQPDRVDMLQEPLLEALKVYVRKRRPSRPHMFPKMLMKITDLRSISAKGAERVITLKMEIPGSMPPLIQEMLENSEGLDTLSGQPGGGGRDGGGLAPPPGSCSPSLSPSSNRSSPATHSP
# How it was run: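 Cell-free TR-FRET binding assay on extracted receptor protein, run in antagonist mode; signal read 2 hours after chemical dosing. Loss of signal was fitted relative to DMSO baseline. Screened at 25 uM in duplicate, actives followed up in concentration series.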
# [6] = molecular target: Glucocorticoid receptor (Homo sapiens) (UniProt P04150); experiment: NVS_NR_hGR: NovaScreen (NVS) Nuclear Receptor Binding Assay for human Glucocorticoid Receptor (GR) (AID 2283363);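 further: activity is loss of specific radioligand binding signal relative to DMSO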
# Chain of Glucocorticoid receptor (Homo sapiens) (P04150 whole entry, looked up): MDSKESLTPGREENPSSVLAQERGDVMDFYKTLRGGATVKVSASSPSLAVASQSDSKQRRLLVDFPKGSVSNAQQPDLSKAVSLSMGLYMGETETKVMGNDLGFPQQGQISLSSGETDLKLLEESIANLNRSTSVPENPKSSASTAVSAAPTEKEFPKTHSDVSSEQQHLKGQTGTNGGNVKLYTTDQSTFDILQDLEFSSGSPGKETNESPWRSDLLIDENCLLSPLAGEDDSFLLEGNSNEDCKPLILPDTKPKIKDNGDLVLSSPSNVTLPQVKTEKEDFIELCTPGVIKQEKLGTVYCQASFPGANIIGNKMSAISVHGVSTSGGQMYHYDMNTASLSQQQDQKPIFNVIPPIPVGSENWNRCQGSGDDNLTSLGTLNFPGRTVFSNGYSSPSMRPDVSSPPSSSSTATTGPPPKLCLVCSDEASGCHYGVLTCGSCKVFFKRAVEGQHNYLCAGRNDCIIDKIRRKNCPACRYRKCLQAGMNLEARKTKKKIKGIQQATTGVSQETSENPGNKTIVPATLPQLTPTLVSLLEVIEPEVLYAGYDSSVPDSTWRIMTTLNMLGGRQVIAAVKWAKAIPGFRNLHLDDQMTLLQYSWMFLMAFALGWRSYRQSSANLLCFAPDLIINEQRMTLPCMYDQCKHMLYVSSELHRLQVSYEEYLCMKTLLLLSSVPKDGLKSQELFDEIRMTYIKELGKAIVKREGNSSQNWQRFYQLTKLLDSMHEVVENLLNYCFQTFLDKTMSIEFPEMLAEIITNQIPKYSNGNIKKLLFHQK
# How it was run: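 Cell-free radioligand binding with extracted receptor protein, read by filter-based scintillation counting 16 hours after dosing. Loss of specific signal versus DMSO baseline was scored. Primary screen ran in duplicate at 25 uM; actives were followed up in concentration series.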
# [7] = molecular target: PGR (gene 5241) (UniProt P06401); experiment: NVS_NR_hPR: NovaScreen (NVS) Nuclear Receptor Binding Assay for human Progestron Receptor (PR) (AID 2283360);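 further: active means loss of bound radioligand signal versus DMSO baseline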
# Chain of PGR (gene 5241) (P06401 whole entry, looked up): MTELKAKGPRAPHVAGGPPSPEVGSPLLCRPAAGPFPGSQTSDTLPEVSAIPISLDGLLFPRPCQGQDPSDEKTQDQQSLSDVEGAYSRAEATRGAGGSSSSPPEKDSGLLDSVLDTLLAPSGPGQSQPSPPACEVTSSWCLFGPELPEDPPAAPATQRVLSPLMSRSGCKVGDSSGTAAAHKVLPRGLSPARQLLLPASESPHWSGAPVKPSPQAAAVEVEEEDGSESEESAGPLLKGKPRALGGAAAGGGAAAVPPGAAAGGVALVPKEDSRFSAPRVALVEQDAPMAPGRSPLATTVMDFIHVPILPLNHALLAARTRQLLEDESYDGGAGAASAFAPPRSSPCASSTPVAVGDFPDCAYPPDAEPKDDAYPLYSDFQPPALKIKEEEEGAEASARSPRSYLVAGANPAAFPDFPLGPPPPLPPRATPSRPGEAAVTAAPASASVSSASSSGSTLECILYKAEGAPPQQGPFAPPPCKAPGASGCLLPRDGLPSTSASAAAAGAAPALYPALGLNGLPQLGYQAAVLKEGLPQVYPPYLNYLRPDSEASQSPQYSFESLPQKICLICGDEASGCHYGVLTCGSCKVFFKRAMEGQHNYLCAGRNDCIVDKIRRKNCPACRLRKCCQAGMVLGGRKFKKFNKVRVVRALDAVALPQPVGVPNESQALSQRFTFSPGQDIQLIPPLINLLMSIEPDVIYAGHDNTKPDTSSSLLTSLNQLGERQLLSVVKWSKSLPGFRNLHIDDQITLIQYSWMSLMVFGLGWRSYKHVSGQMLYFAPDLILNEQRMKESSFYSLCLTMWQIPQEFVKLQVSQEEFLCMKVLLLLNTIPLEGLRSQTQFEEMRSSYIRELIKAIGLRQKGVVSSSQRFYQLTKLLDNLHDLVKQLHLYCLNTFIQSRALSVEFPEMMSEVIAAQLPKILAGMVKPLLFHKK
# How it was run: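 T47D-derived receptor preparation, cell-free, with tritiated or iodinated radioligand displacement measured by scintillation 18 h post-dosing. Single 25 uM duplicate screen, then concentration series; signal loss relative to DMSO.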
# [8] = molecular target: Retinoic acid receptor alpha (Homo sapiens) (UniProt P10276); experiment: NVS_NR_hRARa_Agonist: NovaScreen (NVS) Nuclear Receptor Binding Assay for human Retinoic Acid Alpha Receptor Agonism (RAR) (AID 2283361)
# How it was run: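 Cell-free TR-FRET binding read-out with extracted human RARα protein, read 2 h after compound addition. Gain of signal scored against DMSO baseline. Primary screen at a single 25 uM in duplicate; actives then retested in concentration series.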
# [9] = molecular target: guinea pig Sigma Receptor, Non-selective Binding, SIGMAR1 (gene 100135589) (UniProt Q60492); experiment: NVS_OR_gSIGMA_NonSelective: NovaScreen (NVS) Nuclear Receptor Binding Assay for guinea pig Sigma Receptor, Non-selective Binding (AID 2283367)
# Chain of guinea pig Sigma Receptor, Non-selective Binding, SIGMAR1 (gene 100135589) (Q60492 whole entry, looked up): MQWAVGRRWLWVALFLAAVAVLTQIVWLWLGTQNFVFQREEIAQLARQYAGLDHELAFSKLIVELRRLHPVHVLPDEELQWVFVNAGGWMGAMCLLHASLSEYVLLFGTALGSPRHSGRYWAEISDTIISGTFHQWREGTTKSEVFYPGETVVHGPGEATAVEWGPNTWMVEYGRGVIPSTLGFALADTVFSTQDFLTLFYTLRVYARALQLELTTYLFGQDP
# How it was run: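 Guinea pig brain membranes, cell-free radioligand binding; read 1 h after dosing by filter-based scintillation counting. Loss of signal vs DMSO baseline taken as displacement. Primary screen single concentration 25 uM in duplicate; actives retested in concentration series.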
compound,measurement,setting,value
C=C(C)[C@H]1CC=C(C)C(=O)C1,outcome,[1],inactive
Oc1ccc2cc(SSc3ccc4cc(O)ccc4c3)ccc2c1,outcome,[2],inactive
same,outcome,[3],inactive
CCCCC(CC)COC(C)=O (centres undefined),outcome,[4],inactive
same,outcome,[3],inactive
CCOc1ccc(N=Nc2ccc(C=Cc3ccc(N=Nc4ccc(OCC)cc4)cc3S(=O)(=O)O)c(S(=O)(=O)O)c2)cc1,AC50,[5],12.9 µM (active)
same,AC50,[2],14.1 µM (active)
same,AC50,[6],3.4 µM (active)
same,AC50,[3],0.695 µM (active)
OCCc1ccccc1,outcome,[3],inactive
CCC(C)c1cc([N+](=O)[O-])cc([N+](=O)[O-])c1OC(=O)OC(C)C (centres undefined),outcome,[7],inactive
same,AC50,[6],5.81 µM (active)
ClC(c1ccccc1)(c1ccccc1)c1ccccc1,outcome,[7],inactive
O=C(O)c1ccc(O)cc1,outcome,[3],inactive
CCOC(=O)C1OC1c1ccccc1 (centres undefined),outcome,[3],inactive
C=C(C)C(=O)OCCOCCOCCOC(=O)C(=C)C,outcome,[7],inactive
O=P(O)(O)O,outcome,[4],inactive
same,outcome,[3],inactive
Cc1cc(=O)oc2cc(N(C)C)ccc12,AC50,[8],14.6 µM (active)
CCOc1ccc(NC(=O)CC(C)=O)cc1,AC50,[6],1.99 µM (active)
CCOCCOCCOCC,AC50,[9],4.87 µM (active)
CN(c1nccc(=O)[nH]1)C1CCN(c2nc3ccccc3n2Cc2ccc(F)cc2)CC1,outcome,[7],inactive
same,AC50,[9],0.976 µM (active)
CS(=O)(=O)c1ccc(C2=C(c3ccccc3)C(=O)OC2)cc1,outcome,[7],inactive
